PubChem BioAssay (NCI)
This is part of a sample that, as a whole, favours compounds with a hit. Of some 79,000 tested, about 15% had one in any assay. The source made the active and inactive calls. Cut-off read from the data, not from the text of the source: active = growth inhibition above about 70%; inactive = the rest.

Tests used:
[1] = NCI Yeast Anticancer Drug Screen. Data for the rad50 strain (AID 155);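 note: 0% = growth of vehicle-only cultures of the same strain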; details: S. cerevisiae rad50 strain growth inhibition, active compounds read high
Procedure, shortened: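 Inhibition values express reduced yeast growth in compound-treated cultures relative to vehicle-treated controls.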

[2] = NCI Yeast Anticancer Drug Screen. Data for the mec2-1 strain (AID 157); details: S. cerevisiae mec2-1 strain, active compounds read high
Procedure, shortened: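 Cells of the genetically defined mec2-1 yeast strain are incubated with test compound. Inhibition of growth is calculated against vehicle-treated controls.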

[3] = NCI Yeast Anticancer Drug Screen. Data for the sgs1 mgt1 strain (AID 161);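 note: 0% = growth of cultures given vehicle only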; details: S. cerevisiae sgs1 mgt1 strain, active compounds read high
Procedure, shortened: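 Read-out: growth inhibition vs vehicle controls. Cells: mutant yeast strain deficient in DNA damage repair.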

[4] = NCI Yeast Anticancer Drug Screen. Data for the cln2 rad14 strain (AID 165);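 note: 0% = growth equal to vehicle treated cultures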; details: S. cerevisiae cln2 rad14 strain, active compounds read high
Procedure, shortened: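 The screen exposed genetically defined yeast (cln2 rad14) to test compounds and scored growth inhibition relative to vehicle-treated controls.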

[5] = NCI Yeast Anticancer Drug Screen. Data for the bub3 strain (AID 167); details: S. cerevisiae bub3 mutant strain, active compounds read high
Procedure, shortened: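 Steps: expose the mutant yeast strain to compound; grow alongside vehicle-treated cultures; measure growth; express inhibition against the vehicle cultures.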

[6] = NCI Yeast Anticancer Drug Screen. Data for the mlh1 rad18 strain (AID 175); details: S. cerevisiae mlh1 rad18 strain growth inhibition, active compounds read high
Procedure, shortened: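 Compound-treated yeast growth, normalised to vehicle controls. Strain bears defined DNA repair mutations.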

[7] = at 5.0 µM (retest, dose inferred, filed as 0.5)
[8] = at 50.0 µM (retest, dose inferred, filed as 5.0)

Measured: growth inhibition

COc1cnc2cc3c4c(cccc4c2c1)NC3=O
inactive: [2]; [7] 51% | [3]; [7] 55% | [4]; [7] 43% | [5]; [7] 51%
active: [1]; [7] 87% | [1]; [8] 91% | [1]; at 50.0 µM 80% | [2]; [8] 89% | [2]; at 50.0 µM 82.2% | [3]; [8] 92% | [3]; at 50.0 µM 79.7% | [4]; [8] 83% | [4]; at 50.0 µM 75% | [5]; [8] 87% | [5]; at 50.0 µM 80.8% | [6]; [7] 75% | [6]; [8] 91% | [6]; at 50.0 µM 86%

Nc1c(NCc2ccccc2)ccc2ncccc12
inactive: [1]; [7] -10% | [2]; [7] -17% | [3]; [7] -7% | [4]; [7] -7% | [5]; [7] 2% | [6]; [7] 6%
active: [1]; [8] 93% | [1]; at 50.0 µM 95.2% | [2]; [8] 97% | [2]; at 50.0 µM 93.4% | [3]; [8] 94% | [3]; at 50.0 µM 93.2% | [4]; [8] 71% | [4]; at 50.0 µM 96.4% | [5]; [8] 93% | [5]; at 50.0 µM 98% | [6]; [8] 96% | [6]; at 50.0 µM 98.1%

Cc1nc2c(nc1C)C(=O)C1=C(C2=O)C2C=CC1CC2
inactive: [1]; [7] 0% | [2]; [7] -2% | [3]; [7] 2% | [4]; [7] -3% | [4]; [8] 68% | [4]; at 50.0 µM 57% | [5]; [7] 24% | [6]; [7] 2%
active: [1]; [8] 87% | [1]; at 50.0 µM 89.8% | [2]; [8] 90% | [2]; at 50.0 µM 74.6% | [3]; [8] 94% | [3]; at 50.0 µM 94.7% | [5]; [8] 94% | [5]; at 50.0 µM 93.5% | [6]; [8] 93% | [6]; at 50.0 µM 91.8%

Nc1ccc2c(c1)NCCN2
inactive: [1]; [7] 42% | [2]; [7] 5% | [2]; [8] 17% | [2]; at 50.0 µM 32.1% | [3]; [7] 4% | [3]; [8] 20% | [3]; at 50.0 µM 23.5% | [4]; [7] 3% | [4]; [8] 6% | [4]; at 50.0 µM 21.4% | [5]; [7] 1% | [5]; [8] 18% | [5]; at 50.0 µM 18.2% | [6]; [7] 7% | [6]; [8] 31% | [6]; at 50.0 µM 53.4%
active: [1]; [8] 76% | [1]; at 50.0 µM 84%

CC(=C/c1ccccc1)/C=C1/NC(=S)N(/C=C2\C(=O)Oc3ccccc3C2=O)C1=O
inactive: [1]; [7] -13% | [1]; [8] 28% | [2]; [7] -8% | [2]; [8] 41% | [3]; [7] -16% | [3]; [8] 28% | [4]; [7] -28% | [4]; [8] 34% | [5]; [7] -24% | [5]; [8] 11% | [6]; [7] -7% | [6]; [8] 12%
active: [1]; at 50.0 µM 98.1% | [2]; at 50.0 µM 98.7% | [3]; at 50.0 µM 89.1% | [4]; at 50.0 µM 98.5% | [5]; at 50.0 µM 98.5% | [6]; at 50.0 µM 98.5%

CCOP(=O)(OCC)C(NC(=O)OCC(Cl)(Cl)Cl)n1nnc(C(=O)OC)c1C(=O)OC (configuration not stated)
active: [1]; [8] 79% | [3]; [8] 89% | [5]; [8] 92% | [6]; [8] 70%
inactive: [1]; [7] -7% | [1]; at 50.0 µM -8.8% | [2]; [7] -4% | [2]; [8] 46% | [2]; at 50.0 µM 4.15% | [3]; [7] -6% | [3]; at 50.0 µM 10.6% | [4]; [7] -3% | [4]; [8] 69% | [4]; at 50.0 µM 36.4% | [5]; [7] -1% | [5]; at 50.0 µM -0.7% | [6]; [7] -1% | [6]; at 50.0 µM -1.15%

Cc1ccc2nc(CC(=O)c3cccnc3)c(CC(=O)c3cccnc3)nc2c1
active: [1]; [8] 95% | [1]; at 50.0 µM 76.3% | [2]; [8] 94% | [3]; [8] 87% | [4]; [8] 96% | [4]; at 50.0 µM 76.3% | [5]; [8] 93% | [6]; [8] 91%
inactive: [1]; [7] 7% | [2]; [7] 12% | [2]; at 50.0 µM 63.2% | [3]; [7] -1% | [3]; at 50.0 µM 66.7% | [4]; [7] 14% | [5]; [7] 8% | [5]; at 50.0 µM 60.7% | [6]; [7] 1% | [6]; at 50.0 µM 60.5%

CC(C)c1cc2c(cc1O)C(O)C1(O)CCCC(C)(C)[C@H]1CC2 (some centres not stated)
inactive: [1]; [7] -6% | [2]; [7] -1% | [3]; [7] -1% | [4]; [7] -11% | [5]; [7] 6% | [6]; [7] -3%
active: [1]; [8] 99% | [1]; at 50.0 µM 91.4% | [2]; [8] 100% | [2]; at 50.0 µM 93.7% | [3]; [8] 99% | [3]; at 50.0 µM 93% | [4]; [8] 99% | [4]; at 50.0 µM 91.6% | [5]; [8] 99% | [5]; at 50.0 µM 93% | [6]; [8] 99% | [6]; at 50.0 µM 91.8%

C[N+]1(c2ccccc2)C=C(c2ccccc2)SC1=S (configuration not stated)
active: [1]; [8] 86% | [6]; [8] 75% | [6]; at 50.0 µM 74.8%
inactive: [1]; [7] 7% | [1]; at 50.0 µM 67.8% | [2]; [7] 25% | [2]; [8] 68% | [2]; at 50.0 µM 20.6% | [3]; [7] -8% | [3]; [8] 36% | [3]; at 50.0 µM 60.5% | [4]; [7] 1% | [4]; [8] 10% | [4]; at 50.0 µM 23.4% | [5]; [7] 13% | [5]; [8] 67% | [5]; at 50.0 µM 54.8% | [6]; [7] 12%
